Laboratory results reported in PubChem BioAssay (Tox21).
“And” between values parts separate entries of the source, which are not always exact repeats. Equal values may be shown once. Records with an inconclusive call do not appear. Where a call stands in place of a potency, no number is given. A structure can be active in one record and inactive in another. The source made the active and inactive calls. Unless noted, calls come from the whole dose curve; as a rule, active = well fitted curve in the direction sought with a large enough effect in the repeat runs; inconclusive = weak or mixed curves; inactive = no such curve, though single readings can be large; an effect the other way counts as inactive or inconclusive.

Assays:
[1] = qHTS assay to identify aromatase inhibitors - cell viability counter screen (AID 743084);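 note: cells stimulated with testosterone during compound exposure; nearly all actives have a fitted effect of over 55% in size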
[2] = molecular target: Aryl hydrocarbon receptor (Homo sapiens) (UniProt P35869); assay: qHTS assay to identify small molecule that activate the aryl hydrocarbon receptor (AhR) signaling pathway (AID 743085); note: nearly all actives have a fitted effect of over 15% in size; note: potency is the fitted concentration of half-maximal effect;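 for activation: HG2L7.5c1 human HepG2 liver cells with stably integrated DRE-driven firefly reporter; series mostly up to about 70 µM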
Aryl hydrocarbon receptor (Homo sapiens), sequence (P35869 whole entry, looked up): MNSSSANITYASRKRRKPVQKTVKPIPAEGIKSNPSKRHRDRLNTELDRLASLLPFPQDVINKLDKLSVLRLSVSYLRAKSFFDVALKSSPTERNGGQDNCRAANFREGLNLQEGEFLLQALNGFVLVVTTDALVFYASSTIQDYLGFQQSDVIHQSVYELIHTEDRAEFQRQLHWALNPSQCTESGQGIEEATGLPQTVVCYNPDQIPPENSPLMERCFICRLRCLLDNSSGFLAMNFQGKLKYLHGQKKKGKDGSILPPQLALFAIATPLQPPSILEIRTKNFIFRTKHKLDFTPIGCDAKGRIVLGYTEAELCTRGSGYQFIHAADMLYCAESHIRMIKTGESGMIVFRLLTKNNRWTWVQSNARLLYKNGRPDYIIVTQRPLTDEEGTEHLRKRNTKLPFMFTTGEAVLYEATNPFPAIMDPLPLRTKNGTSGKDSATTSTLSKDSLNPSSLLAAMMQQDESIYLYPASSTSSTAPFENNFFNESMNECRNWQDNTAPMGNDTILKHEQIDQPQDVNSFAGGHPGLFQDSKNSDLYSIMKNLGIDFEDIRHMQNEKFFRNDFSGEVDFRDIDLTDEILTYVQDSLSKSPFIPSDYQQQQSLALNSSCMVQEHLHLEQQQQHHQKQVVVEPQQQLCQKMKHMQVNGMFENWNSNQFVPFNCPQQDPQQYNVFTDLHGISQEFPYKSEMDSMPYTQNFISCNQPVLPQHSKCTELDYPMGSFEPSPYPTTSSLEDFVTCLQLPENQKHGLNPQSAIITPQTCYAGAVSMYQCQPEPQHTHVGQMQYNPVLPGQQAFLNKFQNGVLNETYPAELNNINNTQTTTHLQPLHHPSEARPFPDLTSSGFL
Outline: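 Cell line HG2L7.5c1 (human hepatoma, 20× DRE-luc). Plated, 5 h 37C, compound/DMSO added, 24 h 37C. CellTiter-Fluor 30 min 37C → fluorescence; then ONE-Glo 30 min RT → luminescence.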

[3] = qHTS assay to identify small molecule that activate the aryl hydrocarbon receptor (AhR) signaling pathway - cell viability counter screen (AID 743086);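 note: HepG2 liver cells carrying the AhR DRE luciferase reporter; series mostly up to about 70 µM; nearly all actives have a fitted effect of over 45% in size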
Outline: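 Cytotoxicity counter screen: CellTiter-Fluor signal (30 min, 37 C) in 4000 HepG2 cells/well carrying the DRE-luciferase reporter, following 24 h compound exposure at 37 C.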

[4] = molecular target: Peroxisome proliferator-activated receptor gamma (Homo sapiens) (UniProt P37231); assay: qHTS assay to identify small molecule agonists of the peroxisome proliferator-activated receptor gamma (PPARg) signaling pathway (AID 743094; active = well fitted activation curve with a large enough effect in the signal ratio in the repeat runs, not every such curve was filed as active; the % refers to the signal ratio)
Peroxisome proliferator-activated receptor gamma (Homo sapiens), sequence (P37231 whole entry, looked up): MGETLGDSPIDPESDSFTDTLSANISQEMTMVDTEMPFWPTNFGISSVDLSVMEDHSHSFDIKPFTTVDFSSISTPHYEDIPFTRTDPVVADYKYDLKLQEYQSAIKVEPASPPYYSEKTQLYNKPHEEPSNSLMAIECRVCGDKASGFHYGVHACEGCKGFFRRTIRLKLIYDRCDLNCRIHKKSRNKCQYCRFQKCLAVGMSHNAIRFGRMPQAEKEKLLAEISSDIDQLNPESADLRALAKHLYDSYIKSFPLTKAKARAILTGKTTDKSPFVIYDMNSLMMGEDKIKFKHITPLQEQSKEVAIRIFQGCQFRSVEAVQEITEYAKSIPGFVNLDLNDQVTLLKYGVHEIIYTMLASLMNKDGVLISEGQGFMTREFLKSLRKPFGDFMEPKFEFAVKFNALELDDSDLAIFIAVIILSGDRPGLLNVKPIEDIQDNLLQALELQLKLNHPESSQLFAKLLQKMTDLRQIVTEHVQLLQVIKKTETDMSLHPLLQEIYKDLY
Outline: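 Agonist activity was taken from a beta-lactamase reporter (FRET substrate, 1 h at room temperature) in HEK293H cells carrying a PPARg UAS-bla construct. Compounds in DMSO were incubated 17 h at 37C after a 5 h cell pre-incubation.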

[5] = qHTS assay to identify small molecule antagonists of the peroxisome proliferator-activated receptor gamma (PPARg) signaling pathway - cell viability counter screen (AID 743194); note: nearly all actives have a fitted effect of over 55% in size
Outline: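 Viability was measured as CellTiter-Glo luminescence in GeneBLAzer PPARg UAS-bla HEK293H cells. These cells had been exposed 17 h at 37 C to compounds together with rosiglitazone at 50 nM final, with the beta-lactamase readout taken in the same wells.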

[6] = qHTS assay for small molecule agonists of the antioxidant response element (ARE) signaling pathway (AID 743202; active = well fitted activation curve with a large enough effect in the signal ratio in the repeat runs, not every such curve was filed as active; the % refers to the signal ratio)
Outline: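 Beta-lactamase reporter activity, read as fluorescence intensity, reflects ARE/Nrf2 pathway induction in HepG2 cells after 16 h compound exposure at 37 C; substrate loading was 2 h at room temperature.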

[7] = qHTS assay for small molecule agonists of the antioxidant response element (ARE) signaling pathway - cell viability counter screen (AID 743203; calls by dose curve; note: nearly all actives have a fitted effect of over 55% in size)
Outline: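 Viability counter screen: CellTiter-Glo luminescence, read after 30 min at room temperature, in ARE-bla HepG2 wells. Compound exposure lasted 16 h at 37C/5% CO2, following a 5 h pre-incubation of the cells after plating.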

[8] = qHTS assay for small molecule activators of the heat shock response signaling pathway - cell viability counter screen (AID 743209); note: nearly all actives have a fitted effect of over 50% in size
Outline: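 Cytotoxicity counter screen run in the same wells as the heat-shock bla reporter assay: HeLa HSE-bla cells, 5 h compound exposure at 37 C, viability read by CellTiter-Glo luminescence.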

[9] = qHTS assay for small molecule activators of the heat shock response signaling pathway (AID 743210; active = well fitted activation curve with a large enough effect in the signal ratio in the repeat runs, with a control signal flat, not every such curve was filed as active; the % refers to the signal ratio;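 note: HeLa cells with beta-lactamase reporter driven by heat shock elements; series mostly up to about 63 µM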)
Outline: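 Fluorescence from a cleaved B/G FRET substrate (2.5 h, room temp) reports HSE-driven beta-lactamase in HeLa cells treated 5 h at 37 C with DMSO-dissolved compounds.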

[10] = qHTS assay to identify small molecule agonists of the peroxisome proliferator-activated receptor delta (PPARd) signaling pathway - cell viability counter screen (AID 743211); note: nearly all actives have a fitted effect of over 55% in size
Outline: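 HEK293H PPARd-bla, 3000 cells/well; 5 h preincubation 37C/5% CO2; cpd in DMSO, 17 h 37C; B/G FRET substrate 2 h RT; CellTiter-Glo 30 min RT, luminescence.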

[11] = qHTS assay to identify small molecule antagonists of the peroxisome proliferator-activated receptor delta (PPARd) signaling pathway - cell viability counter screen (AID 743213); note: nearly all actives have a fitted effect of over 50% in size
Outline: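 CellTiter-Glo was added to PPARd-bla HEK293H wells following 17 h compound treatment in the presence of 300 nM L165041. Luminescence was recorded after 30 min at room temperature.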

[12] = qHTS assay to identify small molecule agonists of the farnesoid-X-receptor (FXR) signaling pathway - cell viability counter screen (AID 743218); note: nearly all actives have a fitted effect of over 45% in size
Outline: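 Viability counter screen in the same wells: CellTiter-Glo luminescence, 30 min room-temperature incubation, measured after the beta-lactamase read. Cells were GeneBLAzer FXR-UAS-bla HEK 293T, compound-treated 16 h at 37C.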

[13] = qHTS assay to identify small molecule antagonists of the farnesoid-X-receptor (FXR) signaling pathway - cell viability counter screen (AID 743221; active = well fitted cell-killing curve with a large enough effect in the repeat runs, not every such curve was filed as active; note: nearly all actives have a fitted effect of over 50% in size)
Outline: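 Luminescence from CellTiter-Glo measures cytotoxicity in GeneBLAzer FXR-UAS-bla HEK 293T cells. Cells were exposed to compounds with 50 uM chenodeoxycholic acid (final) for 16 h at 37 C, in wells also used for the reporter readout.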

[14] = molecular target: Vitamin D3 receptor (Homo sapiens) (UniProt P11473); assay: qHTS assay to identify small molecule agonists of the vitamin D receptor (VDR) signaling pathway (AID 743222; calls by dose curve)
Vitamin D3 receptor (Homo sapiens), sequence (P11473 whole entry, looked up): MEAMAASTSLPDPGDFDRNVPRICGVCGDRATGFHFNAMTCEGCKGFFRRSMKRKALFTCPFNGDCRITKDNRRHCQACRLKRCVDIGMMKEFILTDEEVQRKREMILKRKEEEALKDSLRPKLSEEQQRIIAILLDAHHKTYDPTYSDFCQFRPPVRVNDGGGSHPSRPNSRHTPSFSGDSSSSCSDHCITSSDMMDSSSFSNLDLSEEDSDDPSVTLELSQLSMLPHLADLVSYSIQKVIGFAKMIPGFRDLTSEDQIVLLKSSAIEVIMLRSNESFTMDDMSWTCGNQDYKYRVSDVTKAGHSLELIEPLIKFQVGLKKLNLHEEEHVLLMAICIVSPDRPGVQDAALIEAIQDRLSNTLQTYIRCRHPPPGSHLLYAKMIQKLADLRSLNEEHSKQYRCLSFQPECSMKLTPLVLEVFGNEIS
Outline: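 Agonist mode, beta-lactamase reporter: fluorescence from LiveBLAzer B/G FRET substrate (2 h, room temperature) read after 16 h compound treatment at 37 C of VDR-bla cells, which were pre-incubated 4 h after seeding.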

[15] = molecular target: Vitamin D3 receptor (Homo sapiens) (UniProt P11473); assay: qHTS assay to identify small molecule antagonists of the vitamin D receptor (VDR) signaling pathway (AID 743223; active = well fitted inhibition curve with a large enough effect in the signal ratio in the repeat runs, not every such curve was filed as active; the % refers to the signal ratio)
Outline: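 Antagonist mode uses 1alpha,25-dihydroxyvitamin D3 at 3 nM final as stimulus. VDR-bla cells receive compounds in DMSO, incubate 16 h at 37C, then a beta-lactamase FRET substrate for 2 h at room temperature before fluorescence measurement.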

[16] = molecular target: Peroxisome proliferator-activated receptor gamma (Homo sapiens) (UniProt P37231); assay: qHTS assay to identify small molecule antagonists of the peroxisome proliferator-activated receptor gamma (PPARg) signaling pathway (AID 743191; calls by dose curve; note: series mostly up to about 63 µM; nearly all actives have a fitted effect of over 30% in size)
Outline: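 Beta-lactamase reporter under UAS control in HEK293H PPARg-bla cells; compound treatment 17 h at 37C. Read-out: fluorescence intensity after 1 h room-temperature incubation with LiveBLAzer B/G FRET substrate.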

[17] = molecular target: Peroxisome proliferator-activated receptor delta (Homo sapiens) (UniProt Q03181); assay: qHTS assay to identify small molecule agonists of the peroxisome proliferator-activated receptor delta (PPARd) signaling pathway (AID 743212; calls by dose curve;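 note: HEK293H cells with PPARd UAS beta-lactamase reporter GeneBLAzer system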)
Peroxisome proliferator-activated receptor delta (Homo sapiens), sequence (Q03181 whole entry, looked up): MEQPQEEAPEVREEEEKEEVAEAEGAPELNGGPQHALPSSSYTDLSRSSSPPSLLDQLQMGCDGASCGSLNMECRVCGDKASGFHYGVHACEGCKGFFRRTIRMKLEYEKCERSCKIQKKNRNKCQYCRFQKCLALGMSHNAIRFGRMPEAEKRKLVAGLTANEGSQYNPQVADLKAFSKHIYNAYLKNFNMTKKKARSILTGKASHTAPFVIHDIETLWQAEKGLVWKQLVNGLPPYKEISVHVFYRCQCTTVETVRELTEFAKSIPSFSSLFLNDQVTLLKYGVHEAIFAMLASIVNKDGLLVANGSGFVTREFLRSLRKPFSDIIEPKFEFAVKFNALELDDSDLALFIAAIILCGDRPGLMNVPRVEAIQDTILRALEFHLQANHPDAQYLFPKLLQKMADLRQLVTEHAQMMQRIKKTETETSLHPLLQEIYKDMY
Outline: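 Steps: seed PPARd-bla HEK293H cells; incubate 5 h, 37 C, 5% CO2; add compounds in DMSO; incubate, 37 C; add LiveBLAzer B/G FRET substrate; hold 2 h at room temperature; measure fluorescence.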

[18] = molecular target: Peroxisome proliferator-activated receptor delta (Homo sapiens) (UniProt Q03181); assay: qHTS assay to identify small molecule antagonists of the peroxisome proliferator-activated receptor delta (PPARd) signaling pathway (AID 743215; active = well fitted inhibition curve with a large enough effect in the signal ratio in the repeat runs, not every such curve was filed as active; the % refers to the signal ratio;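 note: cells stimulated with agonist L165041 at 300 nM final during compound exposure; series mostly up to about 62 µM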)
Outline: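 Agonist L165041 (300 nM final) added with compound to PPARd-bla HEK293H UAS-bla reporter cells; 17 h incubation at 37 C. Read-out: LiveBLAzer FRET substrate, 2 h at room temperature, fluorescence intensity.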

[19] = molecular target: Bile acid receptor (Homo sapiens) (UniProt Q96RI1); assay: qHTS assay to identify small molecule antagonists of the farnesoid-X-receptor (FXR) signaling pathway (AID 743217; active = well fitted inhibition curve with a large enough effect in the signal ratio in the repeat runs, not every such curve was filed as active; the % refers to the signal ratio)
Bile acid receptor (Homo sapiens), sequence (Q96RI1 whole entry, looked up): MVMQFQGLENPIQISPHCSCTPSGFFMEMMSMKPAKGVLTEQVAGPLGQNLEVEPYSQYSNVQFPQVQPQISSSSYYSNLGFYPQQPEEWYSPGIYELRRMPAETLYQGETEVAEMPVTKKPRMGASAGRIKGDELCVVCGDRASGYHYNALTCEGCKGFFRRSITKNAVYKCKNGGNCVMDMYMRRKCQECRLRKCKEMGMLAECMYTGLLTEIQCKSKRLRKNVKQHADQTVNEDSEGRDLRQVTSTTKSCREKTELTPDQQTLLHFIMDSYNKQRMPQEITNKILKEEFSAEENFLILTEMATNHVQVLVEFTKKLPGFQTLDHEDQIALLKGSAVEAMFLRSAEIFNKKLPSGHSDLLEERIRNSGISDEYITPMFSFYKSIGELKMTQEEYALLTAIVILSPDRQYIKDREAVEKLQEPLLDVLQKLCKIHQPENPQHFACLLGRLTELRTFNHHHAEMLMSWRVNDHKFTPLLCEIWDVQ
Outline: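 Antagonist mode: chenodeoxycholic acid at 50 uM final stimulates a UAS-driven beta-lactamase reporter in HEK 293T FXR-bla cells during 16 h, 37C compound exposure. Read-out is FRET substrate fluorescence after 2 h at room temperature.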

[20] = molecular target: Bile acid receptor (Homo sapiens) (UniProt Q96RI1); assay: qHTS assay to identify small molecule agonists of the farnesoid-X-receptor (FXR) signaling pathway (AID 743220; active = well fitted activation curve with a large enough effect in the signal ratio in the repeat runs, not every such curve was filed as active; the % refers to the signal ratio)
Outline: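 FXR-UAS-bla HEK 293T cells carrying a UAS-driven beta-lactamase reporter were plated for 5 h at 37C/5% CO2, then exposed to DMSO-dissolved Tox21 10K compounds for 16 h at 37C. A LiveBLAzer B/G FRET substrate was loaded for 2 h at room temperature before fluorescence reading.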

Structure (SMILES): O=C1OC(=O)C2CCCCC12 (configuration not stated)
- Potency [1]: inactive
- Potency [2]: inactive
- Potency [3]: inactive
- outcome [4]: inactive
- outcome [5]: inactive
- Potency [6]: inactive
- Potency [7]: inactive
- outcome [8]: inactive
- outcome [9]: inactive
- Potency [10]: inactive
- Potency [11]: inactive
- Potency [12]: inactive
- Potency [13]: inactive
- outcome [14]: inactive
- outcome [15]: inactive

Structure (SMILES): CCCCCCCCCCCCN(CCCCCCCCCCCC)CCCCCCCCCCCC
- Potency [1]: inactive
- Potency [2]: inactive
- Potency [3]: inactive
- outcome [4]: inactive
- Potency [16]: inactive
- Potency [7]: inactive
- outcome [8]: inactive
- outcome [9]: inactive
- Potency [10]: inactive
- outcome [17]: inactive
- Potency [11]: inactive
- Potency [18]: inactive
- Potency [12]: inactive
- Potency [13]: inactive
- outcome [14]: inactive
- outcome [15]: inactive

Structure (SMILES): CC1=CC(C)C(C=O)CC1 (configuration not stated)
- Potency [1]: inactive
- Potency [2]: inactive
- Potency [3]: inactive
- outcome [4]: inactive
- Potency [16]: inactive
- outcome [5]: inactive
- Potency [7]: inactive
- outcome [9]: inactive
- Potency [10]: inactive
- outcome [17]: inactive
- Potency [11]: inactive
- Potency [12]: inactive
- Potency [13]: inactive
- outcome [14]: inactive

Structure (SMILES): FC(F)OC(Cl)C(F)(F)F (configuration not stated)
- Potency [1]: inactive
- Potency [2]: inactive
- Potency [3]: inactive
- outcome [4]: inactive
- Potency [16]: inactive
- Potency [6]: inactive
- Potency [7]: inactive
- outcome [9]: inactive
- outcome [17]: inactive
- Potency [18]: inactive
- outcome [19]: inactive
- outcome [20]: inactive
- Potency [13]: inactive

Structure (SMILES): NS(=O)(=O)c1cc2c(cc1Cl)NC(C1CC3C=CC1C3)NS2(=O)=O (configuration not stated)
- Potency [1]: inactive
- Potency [2]: inactive
- Potency [3]: inactive
- outcome [4]: inactive
- outcome [5]: inactive
- Potency [6]: inactive
- Potency [7]: inactive
- outcome [8]: inactive
- outcome [9]: inactive
- Potency [10]: inactive
- outcome [17]: inactive
- Potency [11]: inactive
- Potency [18]: inactive
- Potency [12]: inactive
- Potency [13]: inactive
- outcome [14]: inactive
- outcome [15]: inactive

Structure (SMILES): O=C(O)CN(CCOCCOCCN(CC(=O)O)CC(=O)O)CC(=O)O
- Potency [1]: inactive
- Potency [2]: inactive
- Potency [3]: inactive
- outcome [4]: inactive
- ratio activity, negative = inhibition [16]: -4.72% [at 0.55 µM] (inactive)
- activity change, negative = cytotoxicity [5]: 11.4% [at 0.55 µM] (inactive)
- viability change, negative = cytotoxic [7]: 1.75% [at 0.756 µM] (inactive)
- activation [9]: 0.198% [at 0.55 µM] (inactive)
- viability change, negative = cytotoxic [11]: 5.18% [at 0.575 µM] (inactive)
- ratio activity, negative = inhibition [18]: 6.3% [at 0.575 µM] (inactive)
- viability change, negative = cytotoxic [12]: -1.35% [at 0.55 µM] (inactive)
- activity change, negative = cytotoxicity [13]: -3.69% [at 0.55 µM] (inactive)
- activation [14]: 6.34% [at 0.554 µM] (inactive)
- activity change, negative = inhibition [15]: 2.94% [at 0.628 µM] (inactive)

Structure (SMILES): CC(C)(CC(=O)O)C(=O)O
- Potency [1]: inactive
- Potency [2]: inactive
- Potency [3]: inactive
- outcome [4]: inactive
- outcome [5]: inactive
- Potency [6]: inactive
- Potency [7]: inactive
- outcome [8]: inactive
- outcome [9]: inactive
- Potency [10]: inactive
- outcome [17]: inactive
- Potency [11]: inactive
- Potency [18]: inactive
- Potency [12]: inactive
- Potency [13]: inactive
- outcome [14]: inactive
- outcome [15]: inactive

Structure (SMILES): COC(=O)c1c(Cl)c(Cl)c(C(=O)OC)c(Cl)c1Cl
- Potency [1]: inactive
- Potency [2]: inactive and 48.6 µM (active)
- Potency [3]: inactive
- outcome [4]: inactive
- Potency [16]: inactive
- outcome [5]: inactive
- Potency [7]: inactive
- outcome [8]: inactive
- outcome [9]: inactive
- outcome [17]: inactive
- Potency [11]: inactive
- Potency [18]: inactive
- outcome [19]: inactive
- outcome [20]: inactive
- Potency [13]: inactive
- outcome [14]: inactive

Structure (SMILES): CCC(C)C1CCCCC1=O (configuration not stated)
- Potency [1]: inactive
- Potency [2]: inactive
- Potency [3]: inactive
- outcome [4]: inactive
- outcome [5]: inactive
- Potency [6]: inactive
- Potency [7]: inactive
- outcome [8]: inactive
- outcome [9]: inactive
- Potency [10]: inactive
- outcome [17]: inactive
- Potency [11]: inactive
- Potency [18]: inactive
- Potency [13]: inactive
- outcome [14]: inactive
